SKKanGAS inh = inhibitors of SKKanGAS S. pyogenes growth in kanamycin (SK-promoter or general growth effect); BacTiter-Glo, 6 h; 300,000 compounds, 1.3% hits; inhibition, % at 7.5 µM; AID 1662;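 active = mean replicate score, as percent of positive control median, at least 50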;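 also: strain carries kanamycin resistance gene driven by streptokinase promoter and grows in 40 µg/ml kanamycin; loss of luminescence reflects streptokinase promoter inhibition or plain growth inhibition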
tim23-1 inh = inhibits growth of tim23-1 mutant yeast | S. cerevisiae tim23-1 growth, BacTiter-Glo luminescence, 24 h | inhibition, % at 20 µM | 330,000 compounds, 1.3% hits;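 active = growth inhibition of the mutant yeast at or above 50%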;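 also: temperature-sensitive mutant grown at 25 °C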
Calb FLC = affects C. albicans growth with fluconazole | C. albicans CaCi-2 (fluconazole-resistant clinical isolate) + fluconazole, Alamar Blue growth, 48 h | growth inhibition, % (no concentration beside the values) | 300,000 compounds, 0.57% hits;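 active = growth inhibition above about 58% in most replicates, limit read from the data, passing the limit was not always enough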;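 also: all wells also contain fluconazole at 8 µg/ml as a sub-toxic cotreatment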
PfHsp90 set2 = reduces growth (ATP signal) of yeast expressing P. falciparum Hsp90; inhibition, % at 9.4 µM; 310,000 compounds, 0.32% hits; S. cerevisiae expressing PfHsp90, BacTiter-Glo ATP, 48 h; yeast lacking PDR1 and PDR3 efflux regulators;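 active = every replicate shows inhibition above about 80%, whatever the replicate mean, limit read from the data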
TIM10 inh = growth inhibitors of TIM10 yeast strain | S. cerevisiae TIM10 strain growth, BacTiter-Glo luminescence, 24 h | inhibition, % at 10 µM | 330,000 compounds, 1.4% hits | AID 463195;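 active = inhibition of 40% or more at the single tested concentration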;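 also: wild-type TIM10 isogenic control strain grown at permissive 25 °C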
tim10-1 inh = inhibits growth of tim10-1 mutant yeast; inhibition, % at 20 µM; S. cerevisiae tim10-1 ts strain growth, BacTiter-Glo, 24 h; 330,000 compounds, 2.2% hits;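 active = inhibition of at least 40%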;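 also: mutant grown at 25 °C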
tim10-1 conf = confirmation of tim10-1 mutant yeast growth inhibitors | shares compounds with tim10-1 inh | S. cerevisiae tim10-1 ts strain growth, BacTiter-Glo, 24 h | inhibition, % at 20 µM | 7,400 compounds, 56% hits | AID 463213;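 active = inhibition of yeast growth at or above a set limit in either of two repeat tests at 20 µM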;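 also: tim10-1 mutant grown at permissive 25 °C to find synthetic lethal compounds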
Numbers stand for hits; . = inactive; ? = inconclusive; / = no result shown. Sampled rows, rich in hits. Any-hit rate of the full collection: about 4.7%.

SMILES | SKKanGAS inh | tim23-1 inh | Calb FLC | PfHsp90 set2 | TIM10 inh | tim10-1 inh | tim10-1 conf
CC(=O)Nc1cccc(NC(=O)C2CCCN2C(=O)Nc2ccccc2C)c1 (stereo not given) | . | . | . | . | . | . | /
CCNc1nnc(CSc2nc3ccccc3s2)s1 | . | . | . | . | . | 44.4 | 38.8
O=[N+]([O-])c1ccc(SCc2ccncc2)nc1 | . | . | . | . | . | . | /
Cc1c(NC(=O)Nc2ccc3c(c2)OCO3)cccc1[N+](=O)[O-] | . | . | . | . | . | . | /
COc1cc(CC(=O)NCC(C)(C)N2CCOCC2)cc(OC)c1OC | . | . | . | . | . | . | /
CCOc1ccc(S(=O)(=O)c2cn(C)c3cc(OC)c(OC)cc3c2=O)cc1 | . | . | . | . | . | . | /
COC(=O)C1CN(Cc2ccccc2)C(=O)C1=O (stereo not given) | / | / | / | . | / | / | /
Cc1cc(C)cc(C(=O)N(Cc2ccco2)c2c(N)n(Cc3ccccc3)c(=O)[nH]c2=O)c1 | / | . | / | / | . | . | /
S=C(NCCc1cccc(Cl)c1)NC1CCCCC1 | . | . | . | . | . | 40.2 | .
COCC(=O)NNC(=O)c1ccccc1OC | . | . | . | . | . | . | /
COc1ccc(NC(=O)C2CC(c3ccccc3Cl)=NO2)cc1 (stereo not given) | . | . | . | . | . | . | /
N#Cc1c(-n2cccc2/C=N/O)sc2c1CCCC2 | . | . | . | . | . | 41 | 43
CCOc1ccc(NC(=S)Nc2ccc(OCc3ccccc3)cc2)cc1 | . | . | . | . | . | . | /
Cc1cc(C)cc(Nc2ncc3c(n2)CC(c2ccco2)CC3=O)c1 (stereo not given) | . | . | . | . | . | 45 | 33
CCn1ccnc1CN(C)Cc1cn(-c2ccc(C)cc2)nc1-c1ccc(F)cc1 | . | . | . | . | . | . | /
N/C(=N\OC(=O)c1ccc(Cl)cc1)c1ccc(Cl)cc1 | . | . | . | . | . | 43 | 34
O=C(NNC(=S)Nc1ccc(F)cc1)C1CC1c1ccc(Cl)cc1 (stereo not given) | . | . | . | . | . | . | /
CCOC(=O)N1CCN(C(=O)CN(C)S(=O)(=O)c2ccc(OCC)cc2)CC1 | . | . | . | . | . | . | /
COc1ccccc1C(=O)Nc1ccccc1C(=O)N1C(C)CCCC1C (stereo not given) | . | . | . | . | . | 44.0 | 31.5
COc1ccc(C(=O)c2cnc(/N=C/N(C)C)s2)cc1 | . | . | . | / | . | 44 | 36
CN(C(=O)COC(=O)CCCN1C(=O)c2cccc3cccc(c23)C1=O)C1CCS(=O)(=O)C1 (stereo not given) | . | . | . | / | . | . | /
CC1CCN(C2=C(NS(=O)(=O)c3ccc(Cl)cc3)C(=O)c3ccccc3C2=O)CC1 | . | . | . | . | . | 40.1 | .
Cc1ccccc1C(=O)c1cccn1CC(=O)N1CCCCC1 | . | . | . | . | . | . | /
O=C(Nc1ccc2nn(-c3ccc(F)cc3)nc2c1)c1cccnc1 | . | . | . | . | . | . | /
CCOc1ccccc1N1CCN(Cc2cccc(OC)c2O)CC1 | . | . | . | . | . | . | /
SMILES | SKKanGAS inh | tim23-1 inh | Calb FLC | PfHsp90 set2 | TIM10 inh | tim10-1 inh | tim10-1 conf
Cc1nc([N+](=O)[O-])c(C(=O)OCc2cccc(Br)c2)n1C | . | . | . | / | . | 43.2 | 32.6
Cc1cc(C(=O)O)c2ccccc2n1 | . | . | . | . | . | . | /
CC(C)[C@H](NS(=O)(=O)c1ccccc1)C(=O)OCC(=O)N1N=C(c2ccc(Cl)cc2)CC1c1ccco1 (stereo not given in full) | . | . | . | . | . | 41 | .
Cc1cccc(Nc2nnc(SCC3CCCCO3)s2)c1C (stereo not given) | . | . | . | . | . | 48 | 33
CN(CCNC(=O)CCCOc1cc(=O)n(C)c2ccccc12)Cc1ccccc1 | . | . | ? | . | . | . | /
CC1CC(C)CN(S(=O)(=O)c2ccc3c(c2)CC(C)N3C(=O)C2CCC2)C1 (stereo not given) | . | . | . | . | . | 43 | .
Cc1ccc(NC(=S)N2CC(C)OC(C)C2)cc1C (stereo not given) | / | . | . | . | . | . | /
CC(OC(=O)c1cc(=O)[nH]c2ccccc12)C(=O)N1C(C)CCCC1C (stereo not given) | / | . | / | . | . | . | /
O=C(CCCn1c(=O)[nH]c2ccccc2c1=O)NC1CCCCCC1 | . | . | . | . | . | . | /
Cc1c(C(=O)N2CCC(C)CC2)oc2ccc3c(c12)C(O)CC1(CCCCC1)O3 (stereo not given) | . | . | . | . | . | 49.1 | .
COCCN(CC(=O)Nc1ccccc1C(F)(F)F)C(=O)c1ccc(-n2cccn2)cc1 | / | . | / | . | . | . | /
O=C(CCNC(=O)c1ccc([N+](=O)[O-])cc1)NCc1cccs1 | / | . | / | / | . | . | /
COc1ccccc1N1CCN(CCCNC(=O)C2CCCN(c3ncnc4c3nc3n4CCCCC3)C2)CC1 (stereo not given) | . | . | . | . | . | . | /
O=C1c2cccc3cccc(c23)C(=O)N1CCN1CCN(CC(O)COc2ccc3ccccc3c2)CC1 (stereo not given) | . | . | . | . | . | 71 | 62
OCCn1c(-c2ccc3c(c2)OCO3)csc1=Nc1ccccc1 | . | . | . | . | . | 48 | 33
Cc1ccc2[nH]c(C)c(/C=C/c3cc[n+](C)cc3)c2c1 | . | . | 93.5 | . | . | 51.4 | .
CCCCNc1cc(NC(C)=O)cc2cc(OC)c(OC)cc12 | . | . | . | . | . | 44 | .
CC1(C)c2[nH]c3ccccc3c2C[C@H]2C(=O)N(Cc3ccccc3F)C(=O)N21 | . | . | . | . | . | . | /
O=C1CC(SCc2nc3ccccc3[nH]2)C(=O)N1c1ccc(F)c(Cl)c1 (stereo not given) | . | . | ? | . | . | 54 | 42
C#CCOCCOCCOCCNc1nc(N2CCN(C(=O)CCCCCCCCCCNC(=O)[C@H](CCCCN)n3cc(C[C@@H](C)CC)nn3)CC2)nc(N2CCN(C(=O)CCCCCCCCCCNC(=O)[C@H](CCCCN)n3cc(C[C@@H](C)CC)nn3)CC2)n1 | ? | / | . | . | / | / | /
Cc1cccc(-n2c(-c3csc(C)c3)n[nH]c2=S)c1 | . | . | . | . | . | 41 | .
Oc1ccc2ccccc2c1CN1CCN(c2ccccc2)CC1 | . | . | . | / | . | . | /
CC(C1CC1)N(C(=O)c1ccccc1O)c1ccccc1 (stereo not given) | . | . | . | / | . | . | .
CN(C)S(=O)(=O)c1cccc(-c2cn3cc(Cl)ccc3n2)c1 | . | . | . | . | . | 45 | 34
c1ccc(-c2nc3nc4ccccc4nc3n2Cc2ccco2)cc1 | . | . | . | . | . | 40.9 | .
SMILES | SKKanGAS inh | tim23-1 inh | Calb FLC | PfHsp90 set2 | TIM10 inh | tim10-1 inh | tim10-1 conf
N/C(=N\OC(=O)C(c1ccccc1)c1ccccc1)c1cccnc1 | . | . | . | . | . | 41 | .
CCOC(=O)N1CCN(C(=O)c2ccc(CSc3ccc(Cl)cc3)cc2)CC1 | . | . | . | . | . | 45 | 45
Cc1ccc(Nc2nc(-c3sc(NC(=O)c4cccc(Cl)c4)nc3C)cs2)cc1 | . | . | . | / | . | . | /
O=C(Cc1c(F)cccc1Cl)OCC(=O)N1CCN(c2ccccc2)CC1 | / | . | / | . | . | . | /
O=C(COC(=O)c1ccccc1C(=O)c1ccccc1)Nc1ccc(SC(F)F)cc1 | . | . | . | . | . | 41.1 | 31.2
O=C(O)c1ccc(Nc2nc(-c3ccccc3)nc3ccccc23)cc1 | . | . | . | . | . | 53 | .

Assay outcomes from PubChem BioAssay.
